# Where “and” joins values, the source holds several entries; their conditions need not be identical. Identical values can stand only once. About 83,000 compounds went through this panel and 20% of them were active in at least one assay; those are over-represented in the sample as a whole.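 Values shown are percent growth following 48 h exposure of cells in 96-well plates to a single concentration of compound; below 10 was considered active.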 Calls of active or inactive are those of the source.
# System: NCI/ADR-RES ovarian
# Experiment: NCI-60 one-dose screen, 48 h (100 = growth as untreated, 0 = no growth, -100 = all killed)
# Details: 10 µM unless noted
row,Structure (SMILES),growth
1,Cc1cc(O)c(C(C)C)cc1N,102% (inactive) and 98.8% (inactive)
2,COc1ccc2cc3[n+](cc2c1OC)CCc1cc2c(cc1-3)OCO2,99% (inactive) and 101% (inactive)
3,COc1c(/C(C)=N/N=c2sc(C(C)=O)nn2-c2ccc(Cl)cc2)c(Oc2ccccc2)c(OC)c2occc12,96.5% (inactive) and 99.7% (inactive)
4,OC(COc1cccc2ccccc12)CN1CCN(c2ccc(Cl)cc2)CC1 (stereo not drawn),88.6% (inactive) and 83.4% (inactive)
5,CNc1ccc2nc3ccc(=[N+](C)C)cc-3sc2c1,2.25% (active) and 1.64% (active)
6,CC1=NN(c2ccccc2)C(=O)C1C(=O)c1ccccc1 (stereo not drawn),101% (inactive)
7,OCCN1CCN(CCO)CC1,100% (inactive) and 94% (inactive) and 120% (inactive)
8,CC1=CCC2CC1C2(C)C (stereo not drawn),102% (inactive) and 81.8% (inactive)
9,COc1cc(/C=N/Nc2nc3c([nH]2)c(=O)n(C)c(=O)n3C)ccc1O,109% (inactive) and 111% (inactive)
10,S=C(S)N1CCCC1,107% (inactive) and 99.1% (inactive)
11,CC(=O)Oc1cc(C(=O)O)cc(OC(C)=O)c1OC(C)=O,103% (inactive) and 96.7% (inactive)
12,CCN(CC)C(=O)c1cccnc1,111% (inactive)
13,O=C(Nc1cccc(Cl)c1)c1cc2ccccc2cc1O,4.12% (active) and 9.44% (active)
14,Cn1c(SSc2ccc(-c3cccnc3)n2C)ccc1-c1cccnc1,103% (inactive) and 101% (inactive)
15,CN1CCN(CCC=C2c3ccccc3Sc3ccc(S(=O)(=O)N(C)C)cc32)CC1,74.7% (inactive) and 84.9% (inactive)
16,Oc1c(Cl)cc(Cl)cc1Sc1cc(Cl)cc(Cl)c1O,15.8% (inactive) and 10.8% (inactive) and 82.7% (inactive)
17,Cn1c(=O)n(-c2ccc(C(C)(C)C#N)cc2)c2c3cc(-c4cnc5ccccc5c4)ccc3ncc21,1.89% (active) and -0.868% (active)
18,O=C(N/N=C/c1ccccc1)N/N=C/c1ccccc1,114% (inactive) and 106% (inactive)
19,COc1ccc(-c2cn[nH]c2-c2cc(OC)c(OC)c(OC)c2)cc1N,-5.9% (active) and 4.84% (active)
20,C1CCCCNCCC1,127% (inactive)
21,COc1ccccc1C(C)=O,106% (inactive) and 113% (inactive)
22,NS(=O)(=O)c1cc2c(cc1Cl)NC(C(Cl)Cl)NS2(=O)=O (stereo not drawn),101% (inactive) and 108% (inactive)
23,O=C(Oc1cccc(OC(=O)c2ccccc2)c1)c1ccccc1,95.5% (inactive) and 97.7% (inactive)
24,CC1(c2ccc3ccccc3c2)CCC(=O)O1 (stereo not drawn),105% (inactive)
25,CC1=C(/C=C/C(C)=C/C=C/C(C)=C/C=N/NC(=S)NC(=S)N/N=C/C=C(C)/C=C/C=C(C)/C=C/C2=C(C)CCCC2(C)C)C(C)(C)CCC1,-34% (active) and -58.9% (active)
26,CCCCOc1cc(C(=O)NCCN(CC)CC)c2ccccc2n1,92.2% (inactive) and 99.3% (inactive)
27,COc1cc2c(c(OC)c1OC)-c1ccc(OC)c(=O)cc1[C@@H](NC(C)=O)CC2,0.46% (active) and 8.85% (active) and -20.9% (active)
28,CN1CCN(c2ccc3nc(-c4c(N)c5c(F)cccc5[nH]c4=O)[nH]c3c2)CC1,41% (inactive) and 47% (inactive)

# Reference: PubChem BioAssay (NCI)
